This note sets out measurements from PubChem BioAssay (Tox21).

The source made the active and inactive calls. Where a call stands in place of a potency, no number is given. Calls follow the shape of the dose curve; as a rule, active = well fitted curve in the direction sought with a large enough effect in the repeat runs; inconclusive = weak or mixed curves; inactive = flat fitted curve, though single readings scatter.

This assay can be described thus: qHTS assay to test for compound auto fluorescence at 590 nm (red) in HepG2 cells (AID 720674). The note with it: HepG2 autofluorescence, red 540/590 nm, 1 h; series mostly up to 46 µM. An excerpt:
U.S. Tox21 Program National Center for Advancing Translational Sciences [NCATS] NIH Chemical Genomics Center [NCGC] U.S. Environmental Protection Agency [EPA] National Institutes of Environmental Health Sciences [NIEHS] National Toxicology Program [NTP] U.S. Food and Drug Administration [FDA] Tox21 Assay Overview: Compound auto fluorescence often interferes with screening of the compound library against various biological targets and signaling pathways. Some of these compounds may have fluorophoric properties. Such properties may interfere with the assay outputs resulting in false positives and/or negatives. To decrease such complications and ensure the compound activities are relevant in terms of biological response, the Tox21 10K compound library was screened for auto fluorescence. From the fluorophores used as reporter signals in our screening assays, the auto fluorescence equivalencies of compounds against three fluorophores have been evaluated: Triamterene, Fluorescein and Rose Bengal sodium for blue, green and red fluorescence, respectively. The fluorescence intensities were measured using Excitation/Emission wavelengths at 405/460nm, 485/535nm and 540/590nm for blue, green and red labels, respectively. This assay includes the red fluorescence data.
Tox21 Assay Protocol Summary: 2,000 HepG2 cells in 5 uL of culture medium (MEM containing 10% FBS) per well were dispensed into black wall/clear bottom 1536-well plates using a Multidrop Combi Dispenser (ThermoFisher Scientific, Waltham, MA). The assay plates were incubated overnight at 37 C to allow cell attachment to the well bottom, followed by the transfer of 23 nL compound or DMSO vehicle by a pintool work station (Kalypsys , San Diego, CA). After the assay plates were incubated for 1 hr at 37 C and 5% CO2, fluorescence intensities in the assay plates were measured by an Envision (PerkinElmer, Shelton, CT) plate reader using three labels for measuring blue, green and red fluorescence at […] 460, 535 and 590 nm respectively.
Consider `COc1ccc(C(=O)CCC(=O)O)c2ccccc12`, for which the Potency result was “inactive”. The result for `C#CCOc1ccc2c(C)cc(=O)oc2c1` reads “inactive”; that for `CO[C@H]1O[C@@H]2O[C@@]3(C)CC[C@H]4[C@H](C)CC[C@@H]([C@H]1C)[C@@]24OO3`, “inactive”.

`CCOC(=O)c1c[nH]c2cc(OCC(C)C)c(OCC(C)C)cc2c1=O`: the Potency entry is “inactive”. As for `NCCCNCCCCNC(=O)C(O)NC(=O)CCCCCCN=C(N)N` (stereo not given), the entry is “inactive”; as for `Nc1nc2[nH]cc(CCc3ccc(C(=O)N[C@@H](CCC(=O)O)C(=O)O)cc3)c2c(=O)[nH]1`, “inactive”; as for `C#CCC(Cc1cnc2nc(N)nc(N)c2n1)c1ccc(C(=O)N[C@@H](CCC(=O)O)C(=O)O)cc1` (stereo not given in full), “inactive”. As for `O=C(Nc1ccc(/C=C/c2ccc(NC(=O)c3cc(S(=O)(=O)O)c4cccnc4c3O)cc2S(=O)(=O)O)c(S(=O)(=O)O)c1)c1cc(S(=O)(=O)O)c2cccnc2c1O`, the Potency entry was “inactive”.

With `COc1cc(C[C@@H]2NCCc3cc(O)c(O)cc32)cc(OC)c1OC`, the Potency entry is “inactive”. The result for `Cc1cc(-n2c(=O)[nH]c(=O)n(C)c2=O)ccc1Oc1ccc(S(=O)(=O)C(F)(F)F)cc1` reads “inactive”; that for `OC[C@H]1OC([S-])[C@H](O)[C@@H](O)[C@@H]1O.[Au+]` (stereo not given in full), “inactive”; that for `CCCCCCCCCCCCCCCC(=O)O[C@@H]1CC(C)=C(/C=C/C(C)=C/C=C/C(C)=C/C=C/C=C(C)/C=C/C=C(C)/C=C/C2=C(C)C[C@@H](OC(=O)CCCCCCCCCCCCCCC)CC2(C)C)C(C)(C)C1`, “inactive”. As for `COc1cc([C@@H]2c3cc4c(cc3C(O[C@@H]3O[C@@H]5COC(c6cccs6)O[C@H]5[C@H](O)[C@H]3O)C3COC(=O)[C@@H]32)OCO4)cc(OC)c1O` (stereo not given in full), the entry is “inactive”; as for `O=C(O)c1cccc(/C=C2/C[C@@H]3[C@@H](/C=C/[C@@H](O)C4CCCCC4)[C@H](O)C[C@@H]3O2)c1`, “inactive”. Turning to `CN=C1C=CC(=C(c2ccc(N(C)C)cc2)c2ccc(N(C)C)cc2)C=C1`, the Potency result was “inactive”. Regarding `CN1CCN(C(c2ccccc2)c2ccc(Cl)cc2)CC1` (stereo not given), the Potency result is “inactive”.

Turning to `CN1CCN2c3ncccc3Cc3ccccc3C2C1` (stereo not given), the Potency result was “inactive”. The result for `CNC(C)[C@@H]1CC[C@@H](N)[C@@H](O[C@H]2[C@H](O)[C@@H](O[C@H]3OC[C@](C)(O)[C@H](NC)[C@H]3O)[C@H](N)C[C@@H]2N)O1` (stereo not given in full) reads “inactive”; that for `CCC(C)(C)OC(=O)N[C@@H](Cc1c[nH]c2ccccc12)C(=O)N[C@@H](CCSC)C(=O)N[C@@H](CC(=O)O)C(=O)N[C@@H](Cc1ccccc1)C(N)=O`, “inactive”. As for `CO[C@H]1C[C@H](O[C@@H]2/C(C)=C/C[C@@H]3C[C@@H](C[C@]4(CC[C@H](C)[C@@H](C5CCCCC5)O4)O3)OC(=O)[C@@H]3C=C(C)/C(=N/O)[C@H]4OC/C(=C\C=C\[C@@H]2C)[C@]43O)O[C@@H](C)[C@@H]1O`, the entry is “inactive”. As for `O=C(CO)[C@@H](O)[C@H](O)[C@@H](O)C(=O)O`, the Potency result was “inactive”.

For `CC(C)N=c1cc2n(-c3ccc(Cl)cc3)c3ccccc3nc-2cc1Nc1ccc(Cl)cc1`, the Potency entry is “inactive”. The result for `C[C@H](N)C(=O)N[C@@H](C)P(=O)(O)O` reads “inactive”. The result for `CC(CCc1ccc(O)cc1)NCC(O)c1ccc(O)cc1` (stereo not given) reads “inactive”; that for `CC1(C)[C@@H]2CC[C@@]1(C)[C@H](OC(=O)CSC#N)C2`, “inactive”. As for `C#C[C@]1(O)CC[C@H]2[C@@H]3CCC4=C(CCC(=O)C4)[C@H]3CC[C@@]21C`, the Potency result was “inactive”. For `NC(Cc1ccccc1)C(=O)O` (stereo not given), the Potency entry was “inactive”. As for `CC(C)c1nc(N(C)S(C)(=O)=O)nc(-c2ccc(F)cc2)c1/C=C/C(O)CC(O)CC(=O)O` (stereo not given), the entry is “inactive”. As for `CCCCC(C)(O)C/C=C/[C@H]1[C@H](O)CC(=O)[C@@H]1CCCCCCC(=O)OC` (stereo not given in full), the entry is “inactive”; as for `O=C(O)c1nc(=O)[nH]c(=O)[nH]1`, “inactive”. As for `CCCC(=O)O[C@]1(C(=O)COC(C)=O)CC[C@H]2[C@@H]3C[C@H](F)C4=CC(=O)C=C[C@]4(C)[C@@]3(F)[C@@H](O)C[C@@]21C`, the Potency entry is “inactive”.

For `CC[C@@]1(O)C(=O)OCc2c1cc1n(c2=O)Cc2cc3c([N+](=O)[O-])cccc3nc2-1`, the Potency entry is “inactive”. As for `COc1cc(/C=C/C(=O)N2CCN(CC(=O)N3CCCC3)CC2)cc(OC)c1OC`, the entry is “inactive”; as for `C[C@H](CCCC(C)(C)O)[C@H]1CC[C@H]2[C@@H]3CC=C4C[C@@H](O)CC[C@]4(C)[C@H]3CC[C@]12C`, “inactive”; as for `O=C(Nc1ccc(Br)cc1)c1cc(Br)c(Br)s1`, “inactive”. Take `CC(=C\c1ccccc1)/C=C1/SC(=S)N(CC(=O)O)C1=O`: the Potency result is “inactive”. The result for `COc1ccc(C2(C#N)CCC(C(=O)O)CC2)cc1OC1CCCC1` (stereo not given) reads “inactive”; that for `CC(C)(C)NC[C@H](O)COc1ccccc1C1CCCC1`, “inactive”; that for `CC(=O)O[C@H]1C[C@@]2(C)[C@@H](C[C@@H](O)[C@H]3[C@@]4(C)CC[C@@H](O)[C@@H](C)[C@@H]4CC[C@@]32C)/C1=C(\CCC=C(C)C)C(=O)O`, “inactive”. As for `CS(=O)(=O)OCCCNCCCOS(C)(=O)=O`, the entry is “inactive”.
